The source of these data is ChEMBL document CHEMBL3988442, “University of Dundee, Small-Polar-MMV Screening Library” (2021).

For some assays here: Results with a measured potency or affinity are listed apart.

What all share (design): scale not given: direction of the effect not stated beside the values
For assay [1], the target named is Protein translocase subunit SecA (Escherichia coli (strain K12)) (UniProt P10408). The assay is described as follows: Assay to Identify E. coli SecA ATPase Inhibitors. As to conditions: 30 µM. It counts as functional.
Assay [2] has as its target T1, Ubiquitin-activating enzyme e1, putative (Leishmania donovani (strain BPK282A1)) (UniProt E9BSI1).
T1 sequence (whole entry): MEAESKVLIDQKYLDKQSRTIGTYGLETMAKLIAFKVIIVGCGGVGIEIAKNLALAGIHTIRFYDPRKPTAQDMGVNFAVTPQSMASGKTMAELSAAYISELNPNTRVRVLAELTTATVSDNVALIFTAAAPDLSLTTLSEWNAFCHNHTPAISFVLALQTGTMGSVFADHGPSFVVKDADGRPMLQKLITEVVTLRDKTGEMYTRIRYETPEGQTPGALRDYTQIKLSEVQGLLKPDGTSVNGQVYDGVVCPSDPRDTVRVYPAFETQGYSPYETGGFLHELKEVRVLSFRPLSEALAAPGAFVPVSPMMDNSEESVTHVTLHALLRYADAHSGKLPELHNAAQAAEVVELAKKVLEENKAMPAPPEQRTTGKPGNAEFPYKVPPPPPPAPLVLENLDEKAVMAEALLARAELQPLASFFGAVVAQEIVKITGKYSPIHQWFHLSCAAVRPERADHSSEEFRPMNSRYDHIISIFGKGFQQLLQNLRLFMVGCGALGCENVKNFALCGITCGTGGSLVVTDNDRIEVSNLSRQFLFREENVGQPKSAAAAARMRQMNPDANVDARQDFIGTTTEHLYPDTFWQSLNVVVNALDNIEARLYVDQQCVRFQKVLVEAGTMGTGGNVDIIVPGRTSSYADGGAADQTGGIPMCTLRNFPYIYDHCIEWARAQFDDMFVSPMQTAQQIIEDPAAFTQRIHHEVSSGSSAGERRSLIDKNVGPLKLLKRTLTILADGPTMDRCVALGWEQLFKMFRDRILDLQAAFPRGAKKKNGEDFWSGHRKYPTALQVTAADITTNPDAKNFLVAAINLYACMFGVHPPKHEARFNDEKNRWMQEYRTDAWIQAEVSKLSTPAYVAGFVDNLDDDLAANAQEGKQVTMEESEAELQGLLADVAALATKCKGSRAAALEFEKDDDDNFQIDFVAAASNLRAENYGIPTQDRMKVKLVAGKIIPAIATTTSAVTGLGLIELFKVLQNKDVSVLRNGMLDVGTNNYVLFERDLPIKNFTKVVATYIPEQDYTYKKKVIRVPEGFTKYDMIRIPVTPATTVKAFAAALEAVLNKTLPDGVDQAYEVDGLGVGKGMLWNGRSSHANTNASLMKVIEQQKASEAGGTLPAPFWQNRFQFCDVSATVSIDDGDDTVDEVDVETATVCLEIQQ
As to the kind of experiment: Leishmania donovani Ubiquitin Activating Enzyme (LdE1). It counts as functional. The following applies: 30 µM.

The target of assay [3] is AMP-activated protein kinase, AMPK (Homo sapiens) (UniProt P54646+O43741+P54619+Q9UGJ0+Q9Y478+Q13131+Q9UGI9). As to the kind of experiment: AMP-dependent Kinase enzyme assay. An in vitro enzyme assay that detects ADP turnover that is directly proportional to AMPK activity. This uses naive AMPK that is activated during the assay with MK-8722. It counts as functional. As to conditions: 30 µM.

Assay [4] deals with Sialic acid-binding Ig-like lectin 9 (Homo sapiens) (UniProt Q9Y336). As to the kind of experiment: Hs-Siglec9 ALPHAscreen SOP 20170721. The following applies: 10 µM. (In Alpha technology, singlet oxygen from a donor bead excites a nearby acceptor bead.)
A further assay concerns Trypanosoma cruzi. The assay is described as follows: Trypanosoma cruzi phosphomannomutase and mannose-1-phosphate guanylyltransferase assay. It counts as functional. As to conditions: 10 µM.
Assay [5] addresses T2, Arginase-2, mitochondrial (Homo sapiens) (UniProt P78540).
T2 sequence (whole entry): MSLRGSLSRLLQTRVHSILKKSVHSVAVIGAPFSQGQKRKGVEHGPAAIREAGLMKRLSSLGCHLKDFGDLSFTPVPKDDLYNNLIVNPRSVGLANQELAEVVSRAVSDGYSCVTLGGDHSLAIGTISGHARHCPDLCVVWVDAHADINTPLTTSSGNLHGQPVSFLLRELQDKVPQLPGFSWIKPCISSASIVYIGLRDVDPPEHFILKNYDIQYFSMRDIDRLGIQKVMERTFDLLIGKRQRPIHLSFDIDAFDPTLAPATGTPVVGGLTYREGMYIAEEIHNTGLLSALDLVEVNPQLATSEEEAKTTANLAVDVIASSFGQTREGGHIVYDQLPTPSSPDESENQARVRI
The assay is described as follows: in vitro enzyme assay to detect the production of urea directly proportional to the activity of Arginase II. Also: in the data most compounds retested in dose-response had high values. The class given is functional. The following applies: 33.3 µM.

Assay [6] concerns the target T3, Proteasome subunit beta (Trypanosoma cruzi) (UniProt O96673).
T3 sequence (whole entry): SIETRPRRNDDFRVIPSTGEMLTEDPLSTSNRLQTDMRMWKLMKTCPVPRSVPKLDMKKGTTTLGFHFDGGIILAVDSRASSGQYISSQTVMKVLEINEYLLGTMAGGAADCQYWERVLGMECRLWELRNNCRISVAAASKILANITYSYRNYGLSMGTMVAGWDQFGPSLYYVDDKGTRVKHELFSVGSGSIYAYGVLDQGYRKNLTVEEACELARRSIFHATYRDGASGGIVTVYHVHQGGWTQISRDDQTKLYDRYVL
As to the kind of experiment: Trypanosoma cruzi proteasome chymotrypsin-like activity (TcProtChymo) assay. Also: in the data most compounds retested in dose-response had high values. The following applies: 9.37 µM. The class given is functional.

The species named for the next assay is Homo sapiens. The assay is described as follows: To identify inhibition of the IFN signalling (Jak-Stat) pathway via expression of an eGFP reporter gene under the control of an IFN-stimulated response element (ISRE) containing MxA promoter. It counts as functional. The following applies: 30 µM. Background: A reporter such as luciferase makes a cellular process visible.

Assay [7] has as its target T4, Tyrosyl-tRNA synthetase, putative (Trypanosoma cruzi (strain CL Brener)) (UniProt Q4DSP6).
T4 sequence (whole entry): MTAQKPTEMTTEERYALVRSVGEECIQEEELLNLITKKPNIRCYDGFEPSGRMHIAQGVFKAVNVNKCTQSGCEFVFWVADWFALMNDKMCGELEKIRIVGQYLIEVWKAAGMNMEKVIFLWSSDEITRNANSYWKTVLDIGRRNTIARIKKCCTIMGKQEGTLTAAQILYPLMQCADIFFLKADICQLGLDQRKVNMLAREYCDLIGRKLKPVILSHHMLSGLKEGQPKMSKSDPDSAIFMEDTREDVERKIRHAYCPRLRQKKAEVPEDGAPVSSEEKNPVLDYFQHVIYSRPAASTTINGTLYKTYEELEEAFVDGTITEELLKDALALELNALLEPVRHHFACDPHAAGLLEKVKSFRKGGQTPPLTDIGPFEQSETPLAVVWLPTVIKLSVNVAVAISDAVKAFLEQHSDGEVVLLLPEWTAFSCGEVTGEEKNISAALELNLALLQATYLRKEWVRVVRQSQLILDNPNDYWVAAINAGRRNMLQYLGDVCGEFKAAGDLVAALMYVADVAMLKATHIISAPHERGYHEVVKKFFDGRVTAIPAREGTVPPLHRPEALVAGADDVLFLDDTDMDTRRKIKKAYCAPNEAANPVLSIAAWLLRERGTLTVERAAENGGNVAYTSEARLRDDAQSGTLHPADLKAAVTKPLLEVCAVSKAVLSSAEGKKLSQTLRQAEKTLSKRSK
The assay is described as follows: Trypanosoma cruzi tyrosyl tRNA synthetase (TcYRS) _High Tyrosine SOP. Also: in the data most compounds retested in dose-response had high values. It counts as functional. The following applies: 30 µM.

Assay [8] addresses T4, Tyrosyl-tRNA synthetase, putative (Trypanosoma cruzi (strain CL Brener)). The assay is described as follows: Trypanosoma cruzi tyrosyl tRNA synthetase (TcYRS) SOP. As to conditions: 30 µM. The class given is functional.
In assay [9] the target is Chromo domain-containing protein 1 (Saccharomyces cerevisiae (strain ATCC 204508 / S288c) (Baker's yeast)) (UniProt P32657). As to the kind of experiment: ScCHD-1 Enzyme Inhibition Assay. Also: in the data most compounds retested in dose-response had high values. As to conditions: 30 µM. The class given is functional.
Chain of Chromo domain-containing protein 1 (Saccharomyces cerevisiae (strain ATCC 204508 / S288c) (Baker's yeast)) (P32657 whole entry, the tested form may be a part): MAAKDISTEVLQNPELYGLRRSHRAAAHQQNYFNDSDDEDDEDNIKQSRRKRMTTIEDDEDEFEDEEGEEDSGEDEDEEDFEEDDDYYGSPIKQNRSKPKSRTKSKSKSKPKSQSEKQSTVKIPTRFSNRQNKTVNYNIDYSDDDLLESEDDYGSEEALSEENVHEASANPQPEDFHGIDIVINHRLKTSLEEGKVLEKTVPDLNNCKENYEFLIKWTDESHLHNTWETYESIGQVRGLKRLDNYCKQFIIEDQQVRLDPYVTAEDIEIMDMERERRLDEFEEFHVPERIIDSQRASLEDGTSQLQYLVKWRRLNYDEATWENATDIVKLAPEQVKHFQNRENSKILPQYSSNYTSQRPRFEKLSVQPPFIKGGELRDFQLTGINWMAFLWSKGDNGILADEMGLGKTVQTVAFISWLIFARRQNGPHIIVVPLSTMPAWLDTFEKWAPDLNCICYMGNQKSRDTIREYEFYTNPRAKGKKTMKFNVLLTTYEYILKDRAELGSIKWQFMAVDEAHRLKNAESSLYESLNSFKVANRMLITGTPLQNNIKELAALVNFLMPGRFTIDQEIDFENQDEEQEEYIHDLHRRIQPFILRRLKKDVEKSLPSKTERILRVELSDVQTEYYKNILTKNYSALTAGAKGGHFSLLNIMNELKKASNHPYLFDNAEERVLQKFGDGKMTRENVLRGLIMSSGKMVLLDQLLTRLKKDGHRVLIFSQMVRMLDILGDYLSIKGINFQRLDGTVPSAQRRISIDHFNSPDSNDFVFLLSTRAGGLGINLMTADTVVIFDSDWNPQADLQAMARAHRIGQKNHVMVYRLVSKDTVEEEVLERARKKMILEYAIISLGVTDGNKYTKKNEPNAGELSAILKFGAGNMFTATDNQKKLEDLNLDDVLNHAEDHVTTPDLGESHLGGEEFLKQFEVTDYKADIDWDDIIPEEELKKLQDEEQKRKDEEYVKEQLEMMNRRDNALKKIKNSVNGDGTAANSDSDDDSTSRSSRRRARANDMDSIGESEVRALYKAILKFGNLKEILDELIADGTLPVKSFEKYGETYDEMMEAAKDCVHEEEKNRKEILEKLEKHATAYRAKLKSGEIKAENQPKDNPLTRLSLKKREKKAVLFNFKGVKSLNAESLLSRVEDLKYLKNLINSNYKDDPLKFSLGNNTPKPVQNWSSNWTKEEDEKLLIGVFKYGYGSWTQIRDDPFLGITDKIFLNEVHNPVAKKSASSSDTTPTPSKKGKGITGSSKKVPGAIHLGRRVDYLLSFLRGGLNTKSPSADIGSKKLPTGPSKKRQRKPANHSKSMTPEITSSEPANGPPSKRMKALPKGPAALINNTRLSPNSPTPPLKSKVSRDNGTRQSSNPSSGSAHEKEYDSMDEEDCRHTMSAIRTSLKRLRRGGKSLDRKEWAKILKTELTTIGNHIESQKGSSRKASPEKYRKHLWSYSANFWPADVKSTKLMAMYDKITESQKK

Chain of Sialic acid-binding Ig-like lectin 9 (Homo sapiens) (Q9Y336 whole entry): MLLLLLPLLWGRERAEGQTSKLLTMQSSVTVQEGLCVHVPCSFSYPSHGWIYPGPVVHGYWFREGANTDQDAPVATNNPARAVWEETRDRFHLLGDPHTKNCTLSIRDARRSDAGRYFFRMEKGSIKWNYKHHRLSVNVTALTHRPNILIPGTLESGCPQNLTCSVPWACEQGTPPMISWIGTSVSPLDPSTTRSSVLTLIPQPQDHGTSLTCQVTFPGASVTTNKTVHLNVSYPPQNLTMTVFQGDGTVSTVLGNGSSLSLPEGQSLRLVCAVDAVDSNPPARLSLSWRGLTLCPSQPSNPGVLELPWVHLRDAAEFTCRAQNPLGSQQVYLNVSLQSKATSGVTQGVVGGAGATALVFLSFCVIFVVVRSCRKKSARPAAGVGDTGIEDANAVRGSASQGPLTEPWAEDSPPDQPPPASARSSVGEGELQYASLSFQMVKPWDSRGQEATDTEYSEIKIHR
Chain of Protein translocase subunit SecA (Escherichia coli (strain K12)) (P10408 whole entry): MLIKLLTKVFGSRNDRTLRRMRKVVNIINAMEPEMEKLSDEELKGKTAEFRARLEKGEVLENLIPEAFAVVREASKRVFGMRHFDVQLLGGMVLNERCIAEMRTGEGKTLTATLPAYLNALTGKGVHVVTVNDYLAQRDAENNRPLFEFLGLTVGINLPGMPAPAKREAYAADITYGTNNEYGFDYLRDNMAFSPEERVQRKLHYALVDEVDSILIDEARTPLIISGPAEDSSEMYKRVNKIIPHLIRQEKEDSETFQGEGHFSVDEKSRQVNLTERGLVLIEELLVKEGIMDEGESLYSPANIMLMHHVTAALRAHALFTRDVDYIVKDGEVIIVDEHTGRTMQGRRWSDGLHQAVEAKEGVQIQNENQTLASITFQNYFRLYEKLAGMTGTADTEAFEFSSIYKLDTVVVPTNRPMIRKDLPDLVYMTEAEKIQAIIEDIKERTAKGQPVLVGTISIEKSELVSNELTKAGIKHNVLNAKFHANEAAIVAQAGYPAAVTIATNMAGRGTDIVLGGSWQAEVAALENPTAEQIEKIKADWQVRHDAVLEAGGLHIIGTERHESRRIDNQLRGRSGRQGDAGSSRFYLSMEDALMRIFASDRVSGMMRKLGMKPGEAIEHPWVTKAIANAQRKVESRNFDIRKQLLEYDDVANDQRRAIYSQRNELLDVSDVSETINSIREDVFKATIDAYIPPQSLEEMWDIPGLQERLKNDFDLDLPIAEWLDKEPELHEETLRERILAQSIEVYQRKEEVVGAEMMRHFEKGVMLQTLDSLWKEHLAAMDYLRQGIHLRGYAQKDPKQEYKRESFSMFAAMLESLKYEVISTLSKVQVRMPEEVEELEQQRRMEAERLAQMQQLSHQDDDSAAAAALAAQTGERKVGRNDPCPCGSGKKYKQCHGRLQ

On to `O=C(NCCNc1ncccn1)C1CCN(C(=O)C2CC2)CC1`, for which the Percent Effect in [1] is -2.16%; in assay [2], 13.5%; in [3], 5.28%; in assay [4], -1.97%; with Trypanosoma cruzi, -4.55%; in assay [5], 5.36%. The Percent Effect in assay [6] was 0.718%; in the assay filed under Homo sapiens it was 13.2%; in [7] it was 6.93%; in assay [8], 13.4%; in assay [9], 3.86%.

Turning to `Cc1ccc(CN(C)C(=O)CN2CCCC2Cn2cccn2)o1` (stereo not given), the Percent Effect in [1] was 0.121%; in [2], 2.7%; in [3], -3.95%; in assay [4], 12.4%; in the assay on Trypanosoma cruzi, 5.99%; in assay [5] it was 0%. The Percent Effect in [6] was 1.9%; in the assay listed under Homo sapiens, -5.92%; in assay [7], 2.65%; in [8], 7.32%; in assay [9], -4.66%.

For the compound `Cn1ccnc1CN1CCC2(CC1)CC(NC(=O)c1ccccn1)CO2` (stereo not given), the Percent Effect in [1] is -1.87%; in [2] it was 20.8%; in assay [3] it was -1.66%; in [4] it was -10.3%; in the assay with Trypanosoma cruzi it was 1.28%; in assay [5], 3.23%. In addition, the Percent Effect in assay [6] was 9.4%; in the assay filed under Homo sapiens, 0.302%; in [7], -20.1%; in [8], 16.7%; in assay [9], -10.2%.

With `Cc1cnn(CCNCc2csc(-c3ccc(F)cc3)n2)c1`, the Percent Effect in assay [1] is -3.56%; in [2], -15.8%; in [3], 4.58%; in assay [4] it was 5.27%; in the assay on Trypanosoma cruzi, 3.19%; in assay [5], 0.383%. The Percent Effect in assay [6] was 1%; in the assay listed under Homo sapiens, 1.14%; in [7] it was 1.47%; in assay [8] it was 0%; in [9] it was 5.05%.

On to `COc1c(CNCc2cccc(CN(C)C)c2)c(C)nn1C`, for which the Percent Effect in assay [1] is -7.85%; in assay [2], 10.8%; in assay [3], -5.13%; in assay [4] it was 6.33%; with Trypanosoma cruzi it was -2.17%; in assay [5], -4.01%. Besides, the Percent Effect in [6] was -0.36%; in the assay filed under Homo sapiens, 13.9%; in assay [7], 4.43%; in assay [8], 6.17%; in assay [9], -5.81%.

In the case of `Cn1cc(C2CCCN2Cc2csc(-c3ccsc3)n2)cn1` (stereo not given), the Percent Effect is -1.56% in [1]; -2.53% in assay [2]; -11.2% in assay [3]; 3.12% in [4]; -7.46% in the assay with Trypanosoma cruzi; 0.76% in [5]. Further, the Percent Effect was 3.36% in assay [6]; 8.82% in the assay filed under Homo sapiens; -24.1% in assay [7]; 3.8% in assay [8]; -2% in assay [9].

For `CC(=O)c1ccc(N2CCCC(CO)(CCOc3ccccc3)C2)nc1` (stereo not given), the Percent Effect in assay [1] was -1.73%; in assay [2] it was 10.4%; in assay [3] it was 4.96%; in assay [4] it was 15.7%; in the assay on Trypanosoma cruzi it was 6.39%; in [5] it was -22.1%. The Percent Effect was 19.5% in [6]; 65.7% in the assay filed under Homo sapiens; 5.38% in assay [7]; 16.1% in assay [8]; -2.3% in [9].

In the case of `Cc1nc(CN(C)C2CCN(CC(=O)N3CCOCC3)C2)no1` (stereo not given), the Percent Effect in assay [1] is -3.5%; in [2], 18.9%; in assay [3] it was -5.27%; in [4] it was -3.82%; in the assay on Trypanosoma cruzi, -3.62%; in [5], -3.14%. The Percent Effect in [6] was 1.98%; in the assay filed under Homo sapiens, 1.74%; in [7], 5.94%; in [8] it was 18.3%; in assay [9], -3.28%.

On to `O=C(NCCN1CCCCC1)c1scnc1Cl`, for which the Percent Effect was -0.516% in assay [1]; 15.8% in [2]; 7.25% in assay [3]; -5.01% in assay [4]; -5.7% in the assay on Trypanosoma cruzi; 3.24% in [5]. Also, the Percent Effect in assay [6] is 13.6%; in the assay listed under Homo sapiens it was 3.91%; in [7], 9.36%; in [8], 16.1%; in assay [9], -5.64%.

Take `Cn1ccnc1COc1ccc(CN2CCN(CCO)CC2)cc1`: the Percent Effect in [1] was -4.05%; in assay [2], 20.8%; in assay [3], -12.5%; in assay [4] it was -0.317%; in the assay with Trypanosoma cruzi, -3.18%; in [5] it was -3.2%. The Percent Effect is 5.07% in assay [6]; 29.4% in the assay listed under Homo sapiens; 10.7% in assay [7]; 2.44% in assay [8]; -9.14% in assay [9].
